In the library only some 5.4% were active in any assay of this set; here they are far more common.
APOBEC3G inh – APOBEC3G (human) deaminase inhibition. AID 493012. recombinant A3G, ssDNA deamination FAM/TAMRA fluorescence. inhibition, % at 20 µM. 0.28% of 330,000 active;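 active = inhibition of at least 40% at 20 µM, with no more than 30% in the related APOBEC3A deaminase screen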;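 also: plate controls were DMSO wells with A3G for no effect and wells lacking A3G enzyme for full effect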
Target sequence (Q9HC16 whole entry, looked up): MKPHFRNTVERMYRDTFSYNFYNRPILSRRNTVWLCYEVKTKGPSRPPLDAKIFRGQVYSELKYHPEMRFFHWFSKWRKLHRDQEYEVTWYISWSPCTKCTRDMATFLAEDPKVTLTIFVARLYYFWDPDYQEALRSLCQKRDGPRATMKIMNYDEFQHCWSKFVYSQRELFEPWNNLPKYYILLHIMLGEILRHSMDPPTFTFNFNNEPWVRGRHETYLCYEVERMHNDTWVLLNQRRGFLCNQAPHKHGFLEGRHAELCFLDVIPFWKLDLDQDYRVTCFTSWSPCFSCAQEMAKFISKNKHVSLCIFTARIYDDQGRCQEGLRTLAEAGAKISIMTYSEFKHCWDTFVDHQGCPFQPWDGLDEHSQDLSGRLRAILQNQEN
aDG glyco up – increases alpha dystroglycan glycosylation; Pro5-aDG cells, alpha-DG glycosylation AlphaScreen (IIH6); 0% Pro5, 100% B10-LARGE cell signal; activation, % at 10 µM; AID 624168; 0.22% of 360,000 active;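 active = activation of at least 8% versus controls, or a plate z-score of at least 8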;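 also: Pro5 are CHO cells carrying HIG-tagged alpha-DG that lacks glycosylation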
A3A deaminase – blocks human APOBEC3A ssDNA deamination. P31941. recombinant A3A, FAM/TAMRA ssDNA deamination fluorescence. inhibition, % at 20 µM. 0.41% of 330,000 active. AID 493011;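 active = at least 40% inhibition at 20 µM here, with at most 30% in a related deaminase screen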;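 also: plate controls were A3A with DMSO for no effect and wells lacking A3A enzyme for full effect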
Target sequence (P31941 whole entry, looked up): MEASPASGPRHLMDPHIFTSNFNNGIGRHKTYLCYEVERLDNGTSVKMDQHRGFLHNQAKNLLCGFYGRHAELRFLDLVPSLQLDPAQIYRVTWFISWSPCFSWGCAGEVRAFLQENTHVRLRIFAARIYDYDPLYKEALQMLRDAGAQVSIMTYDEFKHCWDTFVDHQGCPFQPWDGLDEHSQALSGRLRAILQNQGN
PHOSPHO1 inh – PHOSPHO1 (human) inhibition | AID 1565 | 1.1% of 290,000 active | Q8TCT1 | inhibition, % at 13.3 µM | recombinant PHOSPHO1, absorbance phosphatase assay; in the data active = inhibition above about 60%
ALR H2O2 inh – human ALR oxidase inhibition via reduced H2O2. AID 485317. P55789. 3.8% of 290,000 active. inhibition, % (no concentration beside the values). purified ALR, DTT oxidation, H2O2 HRP-luminol luminescence;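 active = mean replicate inhibition above about 79%, with every replicate also reaching it, limit read from the data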
rCAG RNA binder – binds r(CAG) RNA repeats. AID 651821. inhibition, % at 3 µM. 1.3% of 370,000 active. r(CAG) RNA repeat, TO-PRO-1 dye displacement fluorescence;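 active = inhibition above the plate cutoff, the mean of all test compounds on that plate plus 3 SD, cut at about 35% in these data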;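 also: 0% = DMSO alone and 100% = 100 µM mitoxantrone as full dye displacement; higher means more dye released from RNA so lower well fluorescence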
* = called active by the depositor; x = not tested or not shown.

SMILES	APOBEC3G inh	aDG glyco up	A3A deaminase	PHOSPHO1 inh	ALR H2O2 inh	rCAG RNA binder
CCCC(C)C(=O)Nc1nc(C)c(-c2csc(Nc3ccccc3OC)n2)s1 (configuration not stated)	11	1	0	74*	-2	28
Oc1ccc(-c2nc3ncccn3c2Nc2ccc3c(c2)OCCO3)cc1	-6	0	-5	13	93*	7
OC(c1ccc(F)cc1)c1nc(-c2cncnc2)cs1 (configuration not stated)	x	0	x	x	x	0
C=CCn1c(SCc2nc3ccccc3[nH]2)nnc1-c1ccc(OC)cc1	-8	0	0	91*	3	-4
COC(=O)C1=CN(c2ccc3c(c2)OCO3)C(N)=C(C#N)C1c1ccccc1 (configuration not stated)	x	1	x	x	x	5
NC1=NN=C(c2ccc3c(c2)OCCO3)CS1	-3	0	1	4	99*	7
Cc1ccc(C2C(C#N)=C(N)Oc3n[nH]c(-c4cccs4)c32)cc1 (configuration not stated)	-4	0	-2	6	74	12
C#CCNC(=O)C[C@H]1C[C@@]2(C(=O)OC)C(=C[C@H](COCc3ccccc3)O[C@@H]2C)N(Cc2ccccc2)C1=O	x	x	x	x	x	5
CSc1nnc(N2C(=O)C(O)=C(C(=O)c3ccco3)C2c2cccc(Cl)c2)s1 (configuration not stated)	x	0	x	19	87*	31
CC1(c2nnnn2-c2ccc3c(c2)OCCO3)CCC(=O)N1Cc1cccnc1 (configuration not stated)	x	0	x	x	x	1
O=C(NNc1ccccc1[N+](=O)[O-])Nc1ccc(Cl)c(Cl)c1	2	1	2	3	-8	10
Oc1c(Br)cc(Br)cc1CNc1ccccn1	-7	1	-4	2	98*	-1
COc1ccc(C(=S)N2CCN(c3ccccc3C)CC2)cc1OC	x	0	x	x	x	1
CCOC(=S)SCc1cn2ccc(C)cc2n1	-1	0	-2	10	99*	0
Nc1[nH]c(C(=O)c2ccc(Br)cc2)c(-c2ccncc2)c1C(=O)c1ccccc1	x	x	x	x	x	1
C/C(=N\Nc1ccccc1)c1cc2ccccc2oc1=O	-9	0	1	-7	93*	-4
COc1cccc(C(=O)NC(=S)Nc2ccccc2N2CCCC2)c1	-6	0	-4	-10	66	6
C[C@@H]1Cn2cnc(C(=O)N3CCN(C(=O)OC(C)(C)C)CC3)c2C(=O)N1	x	x	x	x	x	-1
O=C1/C(=C/c2ccc(Br)cc2)Oc2cc(O)ccc21	-21	0	-11	20	2	10
CCOc1ccc2nc(SCC(=O)N(C)C3CCS(=O)(=O)C3)[nH]c2c1 (configuration not stated)	-5	0	-2	100*	x	12
Cc1ccc2cc(C(c3nnnn3C(C)(C)C)N3CCCC3)c(=O)[nH]c2c1C (configuration not stated)	x	x	x	94*	x	x
O=C(N/N=C/c1ccc(OC2CSC2)cc1)c1ccccc1	-7	0	-5	42	-25	1
O=C(N[C@H](C(=O)N1CCC[C@H]1C(=O)NC1CCCC1)c1ccccc1)c1ccc(Cl)cc1Cl	x	x	x	x	x	1
NC(=O)Nc1ccc(Nc2ccccc2)cc1	2	0	2	-6	99*	1
Cc1ccccc1C(=O)N(C)[C@H]1C[C@H]2c3[nH]c4c(-c5ccc6c(c5)OCO6)cccc4c3CCN2C[C@H]1[C@H](C)O	x	x	x	x	x	5
SMILES	APOBEC3G inh	aDG glyco up	A3A deaminase	PHOSPHO1 inh	ALR H2O2 inh	rCAG RNA binder
O=C1NC(=O)/C(=C\c2ccc(Sc3ccc(Cl)cc3)o2)N1	9	0	13	14	90*	1
Cc1nn(CC(=O)Nc2ccc(Cl)cn2)c(C)c1[N+](=O)[O-]	-5	0	-1	-2	0	1
C[C@H](O)[C@@H]1CN2CCc3ccc(N4CCOCC4)cc3[C@@H]2C[C@@H]1N(C)C(=S)NCCc1ccccc1	x	x	x	x	x	3
CCOC1=C/C(=C/c2c(N)n3nc(CC(=O)N4CCCCC4)sc3nc2=O)C=CC1=O	-8	0	-2	7	99*	21
Cc1cccc(NS(=O)(=O)c2ccc(-c3ccc(=O)[nH]n3)o2)c1	4	0	3	12	3	4
CC(=O)NC(=S)NNC(=O)COc1ccc([N+](=O)[O-])cc1	20	0	-3	67*	21	-1
COc1ccc(C(=O)CSc2ncn[nH]2)cc1OC	-5	0	-4	77*	4	1
COC(=O)C1CCCN(C(=O)C2CCN(S(=O)(=O)c3cccc4cccnc34)CC2)C1 (configuration not stated)	x	x	x	x	x	1
COc1ccccc1N1CCN(S(=O)(=O)c2cnc[nH]2)CC1	-10	0	-6	22	98*	3
N#C/C(=C/c1cccc([N+](=O)[O-])c1)C(=O)Nc1ccccc1O	0	0	3	37	96*	7
COCCn1c(SCC(=O)c2ccccc2)nc2c(c1=O)SCC2	-1	1	0	5	94*	-2
Cc1ccccc1OCC(=O)NNC(=S)NC(=O)c1ccco1	15	0	2	99*	98*	7
CCOC(=O)c1c(-c2ccc(C)cc2)csc1NC(=O)CCN1CCOCC1	x	0	x	-9	92*	-3
Cc1cc(C)c(NC(=O)c2cc3c(nc4sccn43)s2)c(C)c1	-5	0	4	71*	x	8
COc1ccc(C2CC(=O)n3nc(C45CC6CC(CC(C6)C4)C5)nc3S2)cc1OC (configuration not stated)	x	0	x	4	11	2
O=C(CSc1nnc(-c2ccccc2O)n1Cc1ccccc1)NNC(=O)c1ccccc1O	-8	0	-1	-27	12	30
Cc1cccc(NC(=O)CNC(=O)[C@H](CCc2ccccc2)NC(=O)[C@H]2O[C@@H](n3cnc4c(N)ncnc43)[C@H](O)[C@@H]2O)c1C	x	x	x	x	x	8
CCOC(=O)c1c(N)sc2c(OC)c(Br)ccc12	2	1	3	16	99*	7
CCSc1nnc([C@@H]2CCCN2C(=O)OC(C)(C)C)o1	8	0	38	67*	x	-6
O=C1N/C(=N/S(=O)(=O)c2ccccc2)S/C1=C/c1cccnc1	1	0	0	-4	38	14
COc1ccc(-c2ccc(CCC(=O)O)n2-c2ccccc2OC)cc1	-2	0	1	x	99*	-1
CC1CCCN(c2nc3ccccc3nc2C(C#N)S(=O)(=O)c2cccs2)C1 (configuration not stated)	-1	0	-1	102*	97*	20
CC(C)CN1C(=O)[C@@]2(CC(=O)N(C)C2c2ccccc2)c2cc(-n3cc(CCc4ccccc4)nn3)ccc21 (some centres not stated)	x	x	x	x	x	4
